Lassa entry inh – qHTS for Inhibitors of binding or entry into cells for Lassa Virus | 300,000 tested, 1.2% active | Lassa virus pseudotype entry inhibition, cell reporter | Potency, µM (series often up to 37.9 µM), actives largely listed as inhibitors; calls by dose curve; tested in HEK293 cells; also: nearly all actives have a fitted effect of over 50% in size
Marburg entry inh – qHTS for inhibitors of binding or entry into cells for Marburg Virus; Potency, µM (series often up to 37.8 µM), usual class: inhibitors; Marburg virus pseudotyped entry inhibition, cell reporter; AID 540276, 2011; 300,000 tested, 1.8% active; calls by dose curve; tested in HEK293 cells
VACV Venus inh – qHTS for Stage-Specific Inhibitors of Vaccinia Orthopoxvirus: Venus Reporter Primary qHTS. Vaccinia virus Venus reporter expression, fluorescence. Potency, µM (titrated, usually from 36.5 µM), hits mostly inhibitors. 330,000 tested, 0.46% active; calls by dose curve; tested in A549 cells; also: nearly all actives have a fitted effect of over 30% in size
HCMV inh – qHTS Assay for inhibitors of the human cytomegalovirus (HCMV). HFF cells, HCMV-luciferase reporter, 72 h; active compounds read low. activity change, negative = inhibition, % at 57.5 µM. 410,000 tested, 4.5% active; in the data active = activity change below about -60%; inconclusive = no clear call, values can overlap the other calls; inactive = above about -39%
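Compounds were evaluated in HFFs infected with an HCMV luciferase reporter virus (MOI 1 PFU/cell). Luciferase in lysates collected 72 h post infection served as the replication measure.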
VACV mCherry inh – qHTS for Stage-Specific Inhibitors of Vaccinia Orthopoxvirus: mCherry Reporter Primary qHTS; Vaccinia virus mCherry reporter infection, fluorescence; Potency, µM (top dose mostly 36.5 µM), usual class: inhibitors; 310,000 tested, 0.63% active; calls by dose curve; tested in A549 cells; also: nearly all actives have a fitted effect of over 35% in size
FMDV inh – High Throughput Screening for Foot and Mouth Disease Virus Antivirals. FMDV antiviral cell-based qHTS. Potency, µM (top dose mostly 57.9 µM), most hits filed as inhibitors. 410,000 tested, 1.2% active; calls by dose curve; tested in HEK293T cells; also: read-out not given here; nearly all actives have a fitted effect of over 45% in size
Each line names hits and unclear results; the compound was inactive in the other large screens; ! = a repeat was not active. Most compounds without a hit are left out; they make up all but 6.5% or so of the library.

COc1ccc(OC)c(NC(=O)C2CCN(S(=O)(=O)c3ccc4c(c3)CC(C)N4C(C)=O)CC2)c1 (configuration not stated)	HCMV inh -86!
N#Cc1c(-c2ccccc2)no[n+]1[O-]	Marburg entry inh 11.2µM (no result: Lassa entry inh, VACV Venus inh, HCMV inh, VACV mCherry inh, FMDV inh)
O=C(/C=C/c1ccccc1O)c1ccco1	Lassa entry inh inconclusive, VACV Venus inh 13µM, VACV mCherry inh inconclusive, FMDV inh inconclusive
O=C(Nc1cc(C(=O)NC2CCOCC2)c2c(c1)ncn2C1CCCC1)c1ccccc1	none (no result: Lassa entry inh, Marburg entry inh, HCMV inh)
C=CCn1c(C(C)C)nc2ccccc21	none
CCCCn1nnnc1C(c1cc2ccccc2o1)N1CCN(c2cc(C)nc3ccccc23)CC1 (configuration not stated)	HCMV inh -103 (no result: Lassa entry inh, Marburg entry inh)
COc1ccc(CN(C)CC2CCCN(CCc3ccccc3C)C2)cc1O (configuration not stated)	Lassa entry inh inconclusive, Marburg entry inh 8.9µM
Cc1cc(C)n(-c2ccc(NC(=O)C3CCN(Cc4cnc(C)s4)CC3)cc2)n1	HCMV inh -60
O=C(C[n+]1cccc(Br)c1)c1ccc(F)cc1	none (no result: Lassa entry inh, Marburg entry inh, HCMV inh, FMDV inh)
Cc1ccc2[nH]cc(C(=O)CN3CCN(C)CC3)c2c1	Marburg entry inh inconclusive (no result: VACV Venus inh, VACV mCherry inh)
COc1ccc(CN2CCN(c3ncnc4scc(-c5ccc(F)cc5)c34)CC2)cc1	Lassa entry inh inconclusive, Marburg entry inh 13µM, FMDV inh inconclusive
COc1ccccc1CC(=O)Nc1ccccc1O	none (no result: VACV Venus inh, VACV mCherry inh)
O=c1nc2n(c3ccc([N+](=O)[O-])cc13)CCCCC2	none
COc1ccc2[nH]cc(CCNc3ncncc3-c3ccccc3Cl)c2c1	FMDV inh 35µM (no result: Lassa entry inh, Marburg entry inh, VACV Venus inh, HCMV inh, VACV mCherry inh)
CC(=O)Nc1ccc(NC(=O)Cc2sc(-c3cccnc3)nc2-c2ccc(C)cc2)cc1	Marburg entry inh inconclusive
COC(=O)Cc1ccc(NC(=O)c2ccc3c(c2)C(=O)N(Cc2cccnc2)C3=O)cc1	FMDV inh inconclusive
COc1cc(C(=O)c2ccc3c(c2)OCO3)cc(OC)c1OC	Lassa entry inh inconclusive, Marburg entry inh inconclusive, HCMV inh -83, VACV mCherry inh inconclusive
CCOc1cc(C=C(C#N)C#N)ccc1Oc1ccc([N+](=O)[O-])cn1	none (no result: Lassa entry inh, Marburg entry inh, VACV Venus inh, VACV mCherry inh)
CC(C)c1ccc(S(=O)(=O)NCc2ccc3c(c2)CCN3C(=O)c2ccccc2)cc1	Lassa entry inh inconclusive, HCMV inh -66 (no result: Marburg entry inh)
COc1ccc(NCc2nnc(SCC(=O)c3ccc(OC)cc3)o2)cc1	Marburg entry inh inconclusive (no result: VACV Venus inh, VACV mCherry inh)

Bioassay records deposited in PubChem by National Center for Advancing Translational Sciences (NCATS).
